SMILES strings stand for the structures. The source made the active and inactive calls. Unless noted, no rule for the calls is given here.

A short description of assay [1]: anti-His antibody binders, primary screen, artefact control for SMM control protein annotation, biochemical, small-molecule microarray, 635 nm fluorescence (AID 1128).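 Also: score merges feature fluorescence with signal-to-noise for each printed compound spot.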 The conditions noted are these: anti-His Alexa647 antibody binding, higher = more signal.
Assay [2] has as its system Human papillomavirus type 1a E7 protein (residues 1-88). Briefly: HPV1a E7 small-molecule binders, primary screen, biochemical, small-molecule microarray, residues 1-88, 635 nm (AID 1129). The conditions noted are these: small-molecule microarray binding, fluorescence 635 nm; higher = more signal.
The target in assay [3] is Focal adhesion kinase 1 (Homo sapiens) (UniProt Q05397). Briefly: small-molecule microarray binders of FAK, primary screen, biochemical, 635/667 nm fluorescence, BSA, DTT (AID 1130).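 Also: composite of spot emission at 667 nm and signal to noise over triplicate slides.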 The conditions noted are these: PTK2 binding, 635 nm fluorescence, higher = more signal.
Focal adhesion kinase 1 (Homo sapiens), sequence (Q05397 whole entry, looked up): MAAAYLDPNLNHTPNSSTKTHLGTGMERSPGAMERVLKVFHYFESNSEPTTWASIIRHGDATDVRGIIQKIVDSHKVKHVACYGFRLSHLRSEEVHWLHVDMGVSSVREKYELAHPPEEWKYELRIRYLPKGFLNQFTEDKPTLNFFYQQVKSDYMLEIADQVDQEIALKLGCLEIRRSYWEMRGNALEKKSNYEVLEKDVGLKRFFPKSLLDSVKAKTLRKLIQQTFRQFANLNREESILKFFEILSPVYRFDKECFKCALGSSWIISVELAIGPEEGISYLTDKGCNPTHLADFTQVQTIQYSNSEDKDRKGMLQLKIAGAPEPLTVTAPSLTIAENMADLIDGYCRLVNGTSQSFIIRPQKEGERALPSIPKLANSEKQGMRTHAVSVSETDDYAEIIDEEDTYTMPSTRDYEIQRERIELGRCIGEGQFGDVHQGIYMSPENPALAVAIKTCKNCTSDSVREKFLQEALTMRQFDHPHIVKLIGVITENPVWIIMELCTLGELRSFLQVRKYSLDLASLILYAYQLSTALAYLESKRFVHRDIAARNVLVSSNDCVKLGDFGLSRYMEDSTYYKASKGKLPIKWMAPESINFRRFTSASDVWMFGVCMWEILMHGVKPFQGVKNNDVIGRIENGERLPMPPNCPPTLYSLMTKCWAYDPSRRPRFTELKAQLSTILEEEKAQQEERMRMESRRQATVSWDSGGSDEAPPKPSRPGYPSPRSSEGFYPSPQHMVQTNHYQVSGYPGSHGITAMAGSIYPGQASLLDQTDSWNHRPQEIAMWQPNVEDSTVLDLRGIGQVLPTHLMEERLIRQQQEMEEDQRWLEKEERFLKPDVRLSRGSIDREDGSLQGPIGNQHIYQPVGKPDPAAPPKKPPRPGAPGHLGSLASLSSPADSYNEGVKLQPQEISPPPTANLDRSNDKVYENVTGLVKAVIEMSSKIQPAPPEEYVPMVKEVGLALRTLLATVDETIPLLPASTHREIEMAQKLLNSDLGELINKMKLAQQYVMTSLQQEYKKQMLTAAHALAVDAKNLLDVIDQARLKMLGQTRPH
The subject of assay [4] is Fibrinogen (Alexa647-labelled). Briefly: fibrinogen binders on compound microarrays, profiling panel, artefact control for SMM control-protein annotation, biochemical, small-molecule microarray, 635/667 nm fluorescence (AID 1131).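 Also: z-score merges 667 nm fluorescence with per-spot signal-to-noise over triplicate slides.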 The conditions noted are these: fibrinogen-A647 binding fluorescence, higher = more signal.
The target of assay [5] is Follistatin (Homo sapiens) (UniProt P19883). Briefly: follistatin binders on small-molecule microarrays, primary screen, biochemical, small-molecule microarray, 635/667 nm fluorescence (AID 1132). The conditions noted are these: FST binding, 635 nm fluorescence, higher = more signal.
Follistatin (Homo sapiens), sequence (P19883 whole entry, looked up): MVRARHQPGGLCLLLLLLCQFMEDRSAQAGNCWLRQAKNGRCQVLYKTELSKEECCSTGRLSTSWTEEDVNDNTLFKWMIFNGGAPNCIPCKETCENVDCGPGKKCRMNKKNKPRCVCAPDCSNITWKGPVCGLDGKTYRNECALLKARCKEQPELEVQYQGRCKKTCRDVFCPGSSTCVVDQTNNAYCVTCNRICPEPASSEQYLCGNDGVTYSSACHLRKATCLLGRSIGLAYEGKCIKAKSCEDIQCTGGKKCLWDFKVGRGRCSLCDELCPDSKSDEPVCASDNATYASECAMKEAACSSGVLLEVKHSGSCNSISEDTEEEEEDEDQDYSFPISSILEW
Assay [6] addresses Fibroblast growth factor 2 (Homo sapiens) (UniProt P09038). Briefly: FGF2 binders on small-molecule microarrays, primary screen, biochemical, small-molecule microarray, 635/667 nm fluorescence (AID 1133). The conditions noted are these: small-molecule microarray binding, FGF2, fluorescence 635/667; higher = more signal.
A short description of assay [7]: mitochondrial membrane potential change in A549 cells, profiling panel, cell-based, JC-1 fluorescence, basal, 24 h, 100 nL (AID 1138).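 Also: A549 lung adenocarcinoma cells under basal conditions with no added stimulus; test concentration not given here.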 The conditions noted are these: higher = more signal.
Another assay deals with Lefty1. Briefly: Lefty1 binders on small-molecule microarrays, primary screen, biochemical, small-molecule microarray, 635/667 nm fluorescence (AID 1139). The conditions noted are these: small-molecule microarray binding, fluorescence 635/667; higher = more signal.
Assay [8] deals with wheat germ agglutinin (Triticum aestivum), Alexa647-labelled. Briefly: wheat germ agglutinin binders on compound microarrays, profiling panel, artefact control for SMM control-protein annotation, biochemical, small-molecule microarray, 635/667 nm fluorescence (AID 1140).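 Also: score merges 667 nm feature emission with signal to noise over triplicate slides.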 The conditions noted are these: WGA-A647 binding, 635 nm fluorescence, higher = more signal.
Assay [9] deals with Luciferin 4-monooxygenase (Photinus pyralis) (UniProt P08659). Briefly: firefly luciferase enzyme inhibitors, primary screen, biochemical, luminescence, purified enzyme, 2006 set (AID 1141).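 Also: cell-free assay with purified firefly luciferase at 100 ng per well in PBS; test concentration not given here.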 The conditions noted are these: SteadyGlo luminescence, 30 min, higher = more signal, called active from +8 up or from −8 down.
Luciferin 4-monooxygenase (Photinus pyralis), sequence (P08659 whole entry, looked up): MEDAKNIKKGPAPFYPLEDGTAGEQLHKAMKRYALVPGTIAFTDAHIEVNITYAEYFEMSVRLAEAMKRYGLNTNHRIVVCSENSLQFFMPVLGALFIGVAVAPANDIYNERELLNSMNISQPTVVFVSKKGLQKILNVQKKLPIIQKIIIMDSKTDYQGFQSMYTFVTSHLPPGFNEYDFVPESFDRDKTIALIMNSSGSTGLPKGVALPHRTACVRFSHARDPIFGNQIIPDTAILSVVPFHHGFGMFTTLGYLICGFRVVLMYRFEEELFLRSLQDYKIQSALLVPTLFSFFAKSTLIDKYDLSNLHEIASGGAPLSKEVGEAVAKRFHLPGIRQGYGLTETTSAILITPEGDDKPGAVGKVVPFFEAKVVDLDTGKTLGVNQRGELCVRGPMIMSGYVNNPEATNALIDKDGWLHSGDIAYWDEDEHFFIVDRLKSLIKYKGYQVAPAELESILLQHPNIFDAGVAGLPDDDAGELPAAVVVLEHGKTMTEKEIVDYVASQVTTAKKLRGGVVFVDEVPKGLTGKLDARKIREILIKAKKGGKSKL
The test system of assay [10] is Wnt5a (protein binding on small-molecule microarray). Briefly: Wnt5a binders on small-molecule microarray, primary screen, biophysical, 635/667 nm fluorescence (AID 1142).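 Also: fluorescence read at 667 nm with signal to noise per printed feature.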 The conditions noted are these: 635 nm fluorescence, higher = more signal.
Assay [11] can be described thus: cell viability in Huh7 cells, primary screen, cytotoxicity control for HCV replication inhibitor project, CellTiter-Glo luminescence, basal, 48 h (AID 1143).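 Also: Huh7 hepatoma cells carrying a hepatitis C replication reporter with no stimulus; test concentration not given here.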 The conditions noted are these: Huh7 HCV replicon, higher = more signal, called active from +8 up or from −8 down. (Cellular ATP, detected with luciferase, serves as a proxy for viable cell number.)
Assay [12] can be described thus: P. aeruginosa biofilm formation inhibitors, primary screen, PAO1 strain, BacTiter-Glo luminescence, LB-PBS (AID 1144). The conditions noted are these: 12 h, higher = more signal.
The nature of assay [13]: CREB reporter modulators without forskolin, primary screen, cell-based, PC12, CRE-LacZ reporter, unstimulated (AID 1145). The conditions noted are these: no forskolin, luminescence, 4.5 h, higher = more signal, called active from +8 up or from −8 down.
A short description of assay [14]: CREB reporter modulators under forskolin, primary screen, cell-based, PC12, CRE-LacZ reporter, forskolin-stimulated (AID 1146).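 Also: PC12 cells with 6xCRE LacZ reporter stimulated by forskolin 10 µM; beta-galactosidase reporter signal reflecting CREB driven transcription.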 The conditions noted are these: luminescence, 4.5 h, higher = more signal, called active from +8 up or from −8 down.
Assay [15] concerns the target Streptavidin (Streptomyces avidinii) (UniProt P22629). Put plainly: streptavidin binders on small-molecule microarray, primary screen, artefact control for SMM compound annotation, biophysical, 635/667 nm fluorescence (AID 1147).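 Also: signal reflects streptavidin binding to arrayed compounds as a control protein.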 The conditions noted are these: streptavidin binding, higher = more signal.
Assay [16] is described as follows: small-molecule binders of probe aInhba, primary screen, biochemical, small-molecule microarray, 635/667 nm fluorescence (AID 1148).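 Also: score merges 667nm spot fluorescence with signal-to-noise for antibody binding to printed compounds.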 The conditions noted are these: higher = more signal.
Assay [17] deals with Torsin-1A (Homo sapiens) (UniProt O14656). Put plainly: torsin A binders from cell lysate, primary screen, small-molecule microarray, wild-type, 635/667 nm (AID 1149). The conditions noted are these: COS7 hTOR1A-WT lysate, 635 nm fluorescence, higher = more signal.
Torsin-1A (Homo sapiens), sequence (O14656 whole entry, looked up): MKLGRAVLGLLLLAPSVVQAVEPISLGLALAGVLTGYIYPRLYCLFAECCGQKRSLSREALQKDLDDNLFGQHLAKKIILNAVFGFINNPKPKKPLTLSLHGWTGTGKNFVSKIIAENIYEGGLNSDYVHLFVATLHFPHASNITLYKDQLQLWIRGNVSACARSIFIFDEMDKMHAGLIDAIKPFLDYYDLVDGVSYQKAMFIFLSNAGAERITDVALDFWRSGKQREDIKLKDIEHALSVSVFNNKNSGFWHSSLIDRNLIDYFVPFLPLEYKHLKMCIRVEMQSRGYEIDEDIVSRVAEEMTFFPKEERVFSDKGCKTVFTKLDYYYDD
Assay [18] has the same target. Put plainly: small-molecule binders of mutant TOR1A in lysate, primary screen, cell lysate, small-molecule microarray, COS7 lysate, 635/667 nm fluorescence (AID 1150).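 Also: score pools 667 nm emission and signal to noise measuring lysate protein binding.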 The conditions noted are these: COS7 hTOR1A mutant lysate, 635 nm fluorescence, higher = more signal.
Assay [19] has as its system Sonic hedgehog protein (Shh). Briefly: small-molecule binders of Shh protein, primary screen, biochemical, small-molecule microarray, 635/667 nm fluorescence (AID 1151).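 Also: Shh protein binding to compounds spotted on small-molecule microarray slides; score combines spot fluorescence intensity with signal-to-noise across triplicate slides.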 The conditions noted are these: small-molecule microarray binding, 635 nm fluorescence; higher = more signal.

Fibroblast growth factor 2 (Homo sapiens), sequence (P09038 whole entry, looked up): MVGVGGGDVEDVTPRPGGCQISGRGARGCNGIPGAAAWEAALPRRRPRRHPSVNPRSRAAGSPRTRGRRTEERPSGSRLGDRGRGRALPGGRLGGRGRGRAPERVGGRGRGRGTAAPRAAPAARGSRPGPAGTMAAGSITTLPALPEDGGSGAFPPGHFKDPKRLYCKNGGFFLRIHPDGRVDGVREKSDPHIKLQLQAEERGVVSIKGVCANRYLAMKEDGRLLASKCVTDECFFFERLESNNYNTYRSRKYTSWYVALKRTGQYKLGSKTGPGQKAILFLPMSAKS
Streptavidin (Streptomyces avidinii), sequence (P22629 whole entry, looked up): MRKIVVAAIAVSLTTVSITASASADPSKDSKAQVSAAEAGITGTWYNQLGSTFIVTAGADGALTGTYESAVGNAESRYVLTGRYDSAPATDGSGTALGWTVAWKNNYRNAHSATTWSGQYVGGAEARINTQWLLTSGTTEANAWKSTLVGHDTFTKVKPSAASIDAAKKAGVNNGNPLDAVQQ

For the molecule `CC1CC/C=C\[C@H]2OC34C=CCN(c5ccc(Cl)cc5)C(=O)[C@H]3N(CCCO)C(=O)[C@]4(C)C2C(=O)O1` (stereo not given in full), the composite z-score in assay [1] was -0.567; in assay [2] it was -0.796; in assay [3], -0.444; in assay [4], -1.67; in [5], -0.6; in [6] it was -1.2. The composite z-score was -0.157 in the assay on Lefty1; -1.34 in [8]; -0.785 in assay [10]; -1.02 in assay [15]; -0.253 in [16]; -2.1 with Torsin-1A (Homo sapiens) [17]. The composite z-score with Torsin-1A (Homo sapiens) [18] was -0.989; in [19], 0.424. Besides, the z-score in assay [7] is 0.58; in assay [9], -0.0112 (inactive); in assay [11], -0.0438 (inactive); in assay [12], 1.63 (inactive); in assay [13], 0.988 (inactive); in assay [14], 0.22 (inactive).
Turning to `CCCC[C@@H]1C[C@H]1[C@@H](NC(=O)c1ccc(C(F)(F)F)cc1)c1ccc(C(=O)OC)cc1`, the composite z-score in assay [1] is 1.21; in assay [2], 0.411; in assay [3], 0.135; in assay [4], 0.366; in [5] it was 1.25; in assay [6], -0.115. The composite z-score with Lefty1 was 0.944; in [8], 0.849; in assay [10], 1.16; in assay [15], 1.59; in assay [16], -0.0092; in the assay with Torsin-1A (Homo sapiens) [17], 3.21. The composite z-score in the assay with Torsin-1A (Homo sapiens) [18] came out at 3.93; in assay [19] it was 1.91. In addition, the z-score in assay [7] is 1.19; in assay [9] it was 0.915 (inactive); in assay [11], -2.9 (inactive); in [12] it was 0.164 (inactive); in assay [13], 0.583 (inactive); in assay [14] it was -0.269 (inactive).
On to `COCCOC(=O)N1C(=O)[C@@]2(c3cc(C#Cc4ccc(OC)cc4)ccc31)[C@H](c1ccc(OCCO)cc1)N1[C@H](c3ccccc3)[C@H](c3ccccc3)OC(=O)[C@H]1[C@@H]2C(=O)N1CCCCCCC1`, for which the composite z-score in [1] was -0.252; in [2], 1.2; in [3] it was 1.4; in assay [4] it was 0.636; in assay [5], 1.36; in [6], 1.24. The composite z-score was found to be 1.36 in the assay with Lefty1; 1.01 in assay [8]; 0.713 in [10]; 2.42 in assay [15]; 1.65 in [16]; 0.666 in the assay with Torsin-1A (Homo sapiens) [17]. Further, the composite z-score was found to be 1.71 with Torsin-1A (Homo sapiens) [18] and 2.02 in assay [19]. Besides, the z-score in [7] is -0.625; in assay [9] it was -2.14 (inactive); in assay [11] it was -3.28 (inactive); in [12] it was -1.44 (inactive); in assay [13], 0.891 (inactive); in assay [14] it was -0.498 (inactive).
`COC(=O)[C@@]1(Cc2ccccc2CN=[N+]=[N-])COC(c2ccc(OCCCO)cc2)=N1`: the composite z-score in assay [1] is -0.322; in assay [2] it was -0.493; in [3], -0.161; in assay [4], -2.41; in [5], -1.88; in assay [6], -1.18. Moreover, the composite z-score is -1.65 in the assay with Lefty1; 0.0216 in [8]; -1.09 in assay [10]; -1.25 in assay [15]; -0.203 in assay [16]; -3.23 in the assay with Torsin-1A (Homo sapiens) [17]. The composite z-score is -2.37 with Torsin-1A (Homo sapiens) [18] and -1.15 in assay [19]. Besides, the z-score in [7] was -0.408; in assay [9] it was -1.88 (inactive); in assay [11], -3.56 (inactive); in assay [12] it was -0.0995 (inactive); in [13], 1.19 (inactive); in assay [14] it was -0.244 (inactive).

For the origin of these results see PubChem BioAssay.
